Results filed as inconclusive are left out. Calls of active or inactive are those of the source. Calls follow the shape of the dose curve; as a rule, active = well fitted inhibition curve with a large enough effect; inconclusive = small, poorly fitted or top-dose-only effect; inactive = flat fitted curve, though single readings scatter.
test system: C2A; experiment: qHTS profiling for inhibitors of Plasmodium falciparum proliferation (AID 504749); also: nearly all actives have a fitted effect of over 60% in size;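 as to activity, negative = inhibition: 0% = DMSO vehicle and full inhibition = artemisinin control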; conditions: P. falciparum in erythrocytes, SYBR Green DNA, 72 h; series mostly up to 28.7 µM; activity, negative = inhibition: at the top concentration
Summary of the method: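 SYBR Green fluorescence of parasite DNA, read after lysis and overnight dark incubation, measured growth over 72 h in erythrocyte culture at 0.3% parasitemia and 2.5% hematocrit. Data normalised to DMSO and 0.29 uM artemisinin, with plate-drift correction.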
Potency is read from the fitted curve at half-maximal effect.

activity, negative = inhibition, inactive:
CCCCCCCCCCCCCCCC(=O)OC[C@H](O)[C@H]1OC[C@@H](O)[C@@H]1O 3.97%
C[C@H]1OC(OC2C(O)[C@@H](O)C(OC3C(O)[C@@H](O)C(O)O[C@@H]3CO)O[C@@H]2CO)[C@H](O)C(O)C1N[C@H]1C=C(CO)[C@@H](O)[C@H](O)C1O (stereo not given in full) 2.99%
CCN(CC)CC(=O)Nc1c(C)cc(C)cc1C -2.05%
CC(=O)N[C@H]1[C@H](O[C@@H]2c3ccc(c(Cl)c3)Oc3cc4cc(c3O[C@@H]3O[C@H](CO)[C@@H](O)[C@H](O)C3C)Oc3ccc(cc3Cl)C[C@H]3NC(=O)[C@@H](N)c5ccc(O)c(c5)Oc5cc(O)cc(c5)[C@H](NC3=O)C(=O)N[C@H]4C(=O)N[C@H]3C(=O)N[C@@H]2C(=O)N[C@@H](C(=O)O)c2cc(O)cc(O[C@H]4O[C@H](CO)[C@@H](O)C(O)[C@@H]4O)c2-c2cc3ccc2O)O[C@H](CO)[C@@H](O)[C@@H]1O (stereo not given in full) -0.775% [at 12.8 µM]
NC(=O)c1ncn(C2OC(CO)C(O)C2O)c1N (stereo not given) 5.59%
CC1(Cn2ccnn2)[C@H](C(=O)O)N2C(=O)C[C@H]2S1(=O)=O (stereo not given in full) 9.38%
CN(C)CC/C=C1\c2ccccc2COc2ccc(CC(=O)O)cc21 -3.61%
CCCC(=O)O[C@]1(C(=O)COC(C)=O)CC[C@H]2C3C[C@H](F)C4=CC(=O)C=CC4(C)[C@@]3(F)[C@@H](O)CC21C (stereo not given in full) -5.79%

Potency, active:
CCCCC(=O)OCC(=O)[C@]1(O)Cc2c(O)c3c(c(O)c2[C@H](OC2CC(NC(=O)C(F)(F)F)C(O)C(C)O2)C1)C(=O)c1c(OC)cccc1C3=O (stereo not given in full) 2000 nM
C[C@H]1[C@@H](OC(=O)CCC(=O)O)OC2OC3(C)CC[C@H]4[C@H](C)CC[C@@H]1[C@@]24OO3 (stereo not given in full) 3.2 nM
